Shown are actives, neighbours in structure and some others; about 2.7% of the full set was active somewhere.
F508del corr: F508del CFTR correction, initial screen, CFBE line, single point; CFBE cells, YFP halide quenching; stimulated with forskolin plus potentiator P3; % fluorescence drop versus neutral controls; activity (quench increase), % at 7.58 µM; hit rate 0.36% among 350,000; AID 720511, 2013;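 active = mean added fluorescence quench of at least 8% versus neutral control, with both replicates also reaching 8%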;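 note: cells transiently co-express mutant CFTR-F508del with the halide-sensitive YFP; corrector assay measuring rescue of mutant channel to the surface after 24 h compound exposure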
INS-1E GSIS act: GLuc luminescence reporter in INS-1E cells, primary screen for activators of glucose-dependent secretion of insulin. activation, % at 16.6 µM. INS-1E GLuc reporter insulin secretion, 2-3 h. hit rate 0.61% among 370,000;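 active = lowest replicate activation of at least 40%, so every replicate reaches that level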;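 note: 0% = median of neutral control wells and 100% = median of IBMX positive control wells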
Wnt act: Wnt/beta-catenin pathway activators, primary screen, cell-based, plate reader, single point. AID 743398, 2014. Wnt/beta-catenin reporter cell assay, activator. hit rate 1.2% among 300,000. activation, % at 9.35 µM; in the data active = activation above about 30%, passing the limit was not always enough;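 note: 0% = neutral control wells and 100% = positive control wells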
MITF act: activators of MITF-driven TRPM1 promoter reporter, primary screen, cell-based, SK-MEL-5, luciferase, single point; hit rate 0.75% among 300,000; activation, % at 12.5 µM; AID 588334, 2011; SK-MEL-5 TRPM1-promoter luciferase, 24 h; % of positive control, neutral wells = 0;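 active = mean activation of at least 80% with every replicate also reaching 80%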;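 note: 0% = neutral control wells and 100% = parthenolide positive control wells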
HIV Env fusion: inhibitors of HIV-1 Env-driven cell-cell fusion, primary screen, HeLa-JRFL effector, CEM21 target cells, luciferase; inhibition, % at 12.3 µM; AID 651610, 2012; hit rate 1.1% among 360,000;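 active = mean replicate inhibition score of at least 50 and every replicate individually at or above 50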;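 note: 0% = plate neutral controls and 100% = maraviroc near 300 nM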
* = called active by the depositor; . = no result shown; [ ] = another dose, or the depositor's remark.

SMILES	F508del corr	INS-1E GSIS act	Wnt act	MITF act	HIV Env fusion
C[C@@H]1CN([C@H](C)CO)C(=O)Cc2cc(NC(=O)Nc3cccc4ccccc34)ccc2O[C@@H]1CN(C)S(=O)(=O)c1ccc(F)cc1	0	-33	.	.	8[16.7 µM]
COCC(=O)Nc1ccc2c(c1)C(=O)N(C)C[C@H](OC)[C@@H](C)CN(CCC(F)(F)F)[C@H](C)CO2	0	5	.	.	-28[16.7 µM]
Cc1ccc(-c2cnc3cccnn23)cc1F	1	46*	1	.	-14
CC1(C(=O)NCc2cccs2)Cc2c(-c3ccccc3)ccnc2O1 (stereo unspecified)	-2	-1	-3	.	-160
N#CC1=C(N)N2C(=C(C#N)C13CCN(Cc1ccccc1)CC3)Nc1ccccc12	.	-12	.	2	.
Cn1c(=O)n(C)c2cc([N+](=O)[O-])c(N3CCN(C(=O)c4ccccc4Br)CC3)cc21	5	-19	1	-7	30
CN1CCN(/N=C/c2ccc(Br)cc2)CC1	1	23	7	95*	1
CCCCCCCCCCCCCCC(O)C[N+](C)(CCO)CCO (stereo unspecified)	1	295*	3	.	-22
c1ccc2c(c1)OCC(c1csc3ncnc(N4CCOCC4)c13)O2 (stereo unspecified)	.	33	0	-14	70*
Cc1cccc(NC(=O)CN2CCN(C(=O)CN3C(=O)NC4(CC(C)CC(C)(C)C4)C3=O)CC2)c1C (stereo unspecified)	8.8*	-9	1	-9	.
Cc1ccc(NC(=O)CCNC(=O)c2ccc(Br)cc2)nc1	-1	-5	-3	13	13
CC(=O)NC[C@H]1[C@H](c2ccc(C3=CCCC3)cc2)[C@@H](CO)N1Cc1cccnc1	0	5	.	.	.
CN1CCN(C(=O)c2cc(COc3ccccc3)on2)[C@@H](c2ccccc2)C1	-2	-9	42*	91*	.
Cc1cc(C)n(CCC(=O)N/N=C/c2ccc(Br)c([N+](=O)[O-])c2)n1	-1	6	36*	-6	-3
CC(Nc1nc(-c2ccc(F)cc2)cs1)c1nc2cc(C(F)(F)F)ccc2n1CCOCCO (stereo unspecified)	1	-9	-3	-14	3
Cc1cc2c3c(c1)C1(SCC(=O)N1c1ccc(F)cc1)C(=O)N3C(C)(C)CC2C (stereo unspecified)	.	-9	.	4	69*
CCOc1ccc(/C=N/NC(=O)Nc2ccccc2)cc1	2	13	13	122*	-196
CC(C)c1nnc(NC(=O)CCS(=O)(=O)c2nc(-c3cccs3)cc(C(F)(F)F)n2)s1	.	.	.	.	85*
Clc1ccccc1-c1nc(-c2cccnc2)no1	.	.	.	3	.
CCCCNC(=O)N(O)C1N(/N=C/c2ccco2)C(=S)SC1(C)C (stereo unspecified)	-1	-21	5	8	-6
O=C(c1ccc(Cl)c([N+](=O)[O-])c1)N1CCN(c2ccccn2)CC1	.	-4	8	-4	6
COc1ccc(NC(=S)Nc2ccc(N)c([N+](=O)[O-])c2)cc1	.	.	45*	19	-60
CCCNC(=O)N(C)C[C@@H]1Oc2cc(C#CCC(C)C)ccc2S(=O)(=O)N([C@@H](C)CO)C[C@H]1C	4	-30	.	.	-1[16.7 µM]
C[C@@H]1CN([C@@H](C)CO)S(=O)(=O)c2ccc(C#CC3CC3)cc2O[C@H]1CN(C)Cc1ccccc1	-1	-16	.	.	13[16.7 µM]
COc1ccc(-c2cc(C(F)(F)F)nc(SCC(=O)NCc3ccco3)n2)cc1OC	.	.	-5	10	.
CC(C)Nc1nc(NC(N)=S)nc(NC(C)C)n1	.	82*	0	-5	-10
O=C(OCc1c(-c2ccccc2)ncc2ccccc12)N1CCOCC1	0	22	37*	101*	6
COc1ccc(S(=O)(=O)Nc2cccc(S(=O)(=O)N3CCCCCC3)c2)cc1	.	2	0	-1	.

High-throughput results deposited in PubChem BioAssay by Broad Institute.
